Results filed as inconclusive are left out. A call without a number means that no potency is given here. The source made the active and inactive calls. Unless noted, the call rests on the fitted dose curve; in most records, active means well fitted curve in the direction sought with a large enough effect; inconclusive means small, poorly fitted or top-dose-only effect, or another doubt; inactive means no such curve, though single readings can be large; an effect the other way counts as inactive or inconclusive.
Experiments:
[1] = molecular target: Cytochrome P450 3A4 (Homo sapiens) (UniProt P08684); assay: qHTS Assay for Inhibitors and Substrates of Cytochrome P450 3A4 (AID 884); further: nearly all actives have a fitted effect of over 50% in size; further: potency means the concentration at half of the fitted maximal effect
In short: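 Luminescent readout of luciferin produced by CYP3A4 (20 nM) dealkylation of Luciferin-PPXE, 25 uM (its KM). NADPH-driven reaction ran 60 min at RT after 10 min compound preincubation; data scaled to 57 uM ketoconazole as 100% inhibition.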

[2] = molecular target: Cytochrome P450 3A4 (Homo sapiens) (UniProt P08684); assay: qHTS Assay for Activators of Cytochrome P450 3A4 (AID 885); further: nearly all actives have a fitted effect of over 65% in size; further: potency means the concentration at half of the fitted maximal effect
In short: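 Using 20nM recombinant human CYP3A4 in potassium phosphate (200mM), substrate Luciferin-PPXE at 25uM, luminescent luciferin detection followed a 60-min RT NADPH reaction; data scaled to 57 uM ketoconazole.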

[3] = Confirmation and Secondary Assay for Modulators of Hemoglobin Beta Chain Splicing at IVS2 654 locus (AID 910);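 further: HeLa cells stably carrying EGFP split by mutant beta-globin IVS2-654 intron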
In short: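 Readout: per-well total peak green fluorescence (488 nm ex, 500–520 nm em) from objects 5–250 µm, reflecting correct splicing of an EGFP-654 reporter. Compounds were applied for 2 days at 37 °C to overnight-plated HeLa EGFP-654 cells; controls were DMSO and 500 nM IVS2-654 PNA.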

[4] = Confirmation and Secondary Assay for Modulators of Hemoglobin Beta Chain Splicing at IVS2 705 locus (AID 930);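 further: HeLa cells stably expressing the EGFP-705 splicing reporter; GFP fluorescence per well restored by corrected splicing of the IVS2-705 intron in EGFP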
In short: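 Read-out: total peak GFP fluorescence per well (488 nm excitation, 500-520 nm emission) by laser-scanning cytometry. Cells: HeLa EGFP-705 splicing reporter, 2 days compound exposure in Optimem/2% FCS.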

[5] = qHTS Assay for Lipid Storage Modulators (AID 1519; calls by dose curve); settings: Drosophila S3 cells, BODIPY lipid droplet/cell ratio, laser cytometry, cells loaded with oleic acid; for activity change, negative = inhibition: at 57.5 µM (top of the series)
In short: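 Cells seeded at 5,000 per well were treated with compounds over a concentration series and loaded with oleic acid (400 uM, as added). Lipid droplet fluorescence (488 nm excitation, 500-530 nm channel) was read by laser-scanning cytometry and normalized to 20 uM Triacsin C.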

[6] = molecular target: Ubiquitin carboxyl-terminal hydrolase 1 (Homo sapiens) (UniProt O94782); assay: Inhibitors of USP1/UAF1: Pilot qHTS (AID 504865);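 further: rhodamine fluorescence freed from ubiquitin-rhodamine substrate followed over time; top concentration of the series differs between compounds; nearly all actives have a fitted effect of over 35% in size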
In short: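 Deubiquitinase activity followed as kinetic rhodamine fluorescence release from 150 nM Ub-Rho. 1 nM USP1/UAF1 with compound, after 15 min room-temperature preincubation, in HEPES pH 7.8 buffer containing TCEP, EDTA, BSA and Tween-20.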

[7] = molecular target: Luciferin 4-monooxygenase (Photinus pyralis) (UniProt P08659); assay: Biochemical firefly luciferase enzyme assay for NPC (AID 624030);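 further: purified P. pyralis luciferase at 10 nM with luciferin and ATP substrate; nearly all actives have a fitted effect of over 70% in size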
In short: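 Direct inhibition of firefly luciferase enzyme (10 nM final, 50 mM Tris Acetate) assessed by luminescence within 5 minutes. Percent activity scaled between DMSO and PTC124 positive control, with concentration-effect curves classified by fit quality and response.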

[8] = molecular target: DNA dC->dU-editing enzyme APOBEC-3G (Homo sapiens) (UniProt Q9HC16); assay: qHTS for inhibitors of Vif-A3G interactions: Validation (AID 588379)
In short: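 Yellow fluorescence (Ex 488, Em 500-530) of Vif-coexpressing HeLa A3G-eYFP cells, scanned by Acumen cytometer, reports blocked A3G degradation. Cells plated at 700/well overnight at 37 deg C before compound addition, then a further overnight compound incubation at 37 deg C.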

[9] = measured here: cell count channel max response
[10] = measured here: lipid channel max response

Cytochrome P450 3A4 (Homo sapiens), sequence (P08684 whole entry, looked up): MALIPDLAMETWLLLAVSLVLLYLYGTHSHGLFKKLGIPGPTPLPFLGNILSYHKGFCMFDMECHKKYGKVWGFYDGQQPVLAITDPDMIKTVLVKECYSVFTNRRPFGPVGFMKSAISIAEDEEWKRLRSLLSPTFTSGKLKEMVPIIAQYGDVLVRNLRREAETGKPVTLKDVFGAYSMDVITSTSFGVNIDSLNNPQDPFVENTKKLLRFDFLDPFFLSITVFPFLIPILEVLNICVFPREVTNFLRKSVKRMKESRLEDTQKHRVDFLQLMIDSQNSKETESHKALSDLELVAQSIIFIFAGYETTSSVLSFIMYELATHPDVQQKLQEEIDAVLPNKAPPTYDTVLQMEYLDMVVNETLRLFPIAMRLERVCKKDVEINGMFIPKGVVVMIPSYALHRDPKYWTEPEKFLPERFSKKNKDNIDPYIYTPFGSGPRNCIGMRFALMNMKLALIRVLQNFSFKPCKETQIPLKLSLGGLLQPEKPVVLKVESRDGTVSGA
Ubiquitin carboxyl-terminal hydrolase 1 (Homo sapiens), sequence (O94782 whole entry, looked up): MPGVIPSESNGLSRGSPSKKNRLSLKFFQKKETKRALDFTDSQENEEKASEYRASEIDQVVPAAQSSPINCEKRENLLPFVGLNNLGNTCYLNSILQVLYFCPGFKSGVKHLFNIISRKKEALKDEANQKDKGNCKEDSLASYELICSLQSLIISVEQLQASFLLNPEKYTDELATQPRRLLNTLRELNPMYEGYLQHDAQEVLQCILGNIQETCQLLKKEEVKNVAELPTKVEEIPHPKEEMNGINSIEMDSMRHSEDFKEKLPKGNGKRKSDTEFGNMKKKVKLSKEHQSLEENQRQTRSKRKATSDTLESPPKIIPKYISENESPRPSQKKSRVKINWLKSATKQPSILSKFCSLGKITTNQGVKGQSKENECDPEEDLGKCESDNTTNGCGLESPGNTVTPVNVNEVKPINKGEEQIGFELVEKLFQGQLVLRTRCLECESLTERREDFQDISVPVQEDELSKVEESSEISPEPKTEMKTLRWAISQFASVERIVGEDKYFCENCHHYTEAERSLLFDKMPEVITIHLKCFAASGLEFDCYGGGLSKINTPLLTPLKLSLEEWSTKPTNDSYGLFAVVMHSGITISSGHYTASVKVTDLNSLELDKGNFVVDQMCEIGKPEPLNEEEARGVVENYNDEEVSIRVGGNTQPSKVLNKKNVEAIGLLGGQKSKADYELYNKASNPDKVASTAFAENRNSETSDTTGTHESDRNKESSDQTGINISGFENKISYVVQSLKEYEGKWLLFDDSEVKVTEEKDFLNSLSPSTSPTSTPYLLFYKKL
DNA dC->dU-editing enzyme APOBEC-3G (Homo sapiens), sequence (Q9HC16 whole entry, looked up): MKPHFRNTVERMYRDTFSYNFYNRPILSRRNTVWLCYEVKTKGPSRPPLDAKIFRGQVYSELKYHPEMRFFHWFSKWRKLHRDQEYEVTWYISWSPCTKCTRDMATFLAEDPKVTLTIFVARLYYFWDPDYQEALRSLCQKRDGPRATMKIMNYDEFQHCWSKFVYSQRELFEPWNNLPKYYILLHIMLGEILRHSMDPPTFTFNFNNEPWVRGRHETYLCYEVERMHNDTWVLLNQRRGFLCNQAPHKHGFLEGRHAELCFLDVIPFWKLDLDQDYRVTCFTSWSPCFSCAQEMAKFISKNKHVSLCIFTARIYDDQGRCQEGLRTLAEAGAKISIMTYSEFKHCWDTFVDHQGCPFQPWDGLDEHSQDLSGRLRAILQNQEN
Luciferin 4-monooxygenase (Photinus pyralis), sequence (P08659 whole entry, looked up): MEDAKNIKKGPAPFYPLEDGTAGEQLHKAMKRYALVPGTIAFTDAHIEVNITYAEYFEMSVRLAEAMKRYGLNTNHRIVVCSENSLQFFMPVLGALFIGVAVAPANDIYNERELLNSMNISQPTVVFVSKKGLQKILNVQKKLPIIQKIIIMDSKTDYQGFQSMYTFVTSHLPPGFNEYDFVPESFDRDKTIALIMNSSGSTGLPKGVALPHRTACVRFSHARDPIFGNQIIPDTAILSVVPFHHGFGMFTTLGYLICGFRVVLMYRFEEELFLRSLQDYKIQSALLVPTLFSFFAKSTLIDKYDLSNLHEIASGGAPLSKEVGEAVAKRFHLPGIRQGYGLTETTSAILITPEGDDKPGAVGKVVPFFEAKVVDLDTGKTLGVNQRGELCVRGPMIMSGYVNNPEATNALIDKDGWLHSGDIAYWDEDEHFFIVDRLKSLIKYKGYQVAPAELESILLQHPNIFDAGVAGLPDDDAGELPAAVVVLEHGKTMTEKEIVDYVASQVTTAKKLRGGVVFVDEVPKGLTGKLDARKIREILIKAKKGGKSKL

| Compound | Potency [1] | Potency [2] | Potency [3] | Potency [4] | activity change, negative = inhibition [5] | max response [5, 9] [%] | max response [5, 10] [%] | Potency [6] | Potency [7] | outcome [8] |
| --- | --- | --- | --- | --- | --- | --- | --- | --- | --- | --- |
| Nc1nc2c(nc(Sc3ccc(Cl)cc3)n2C2OC(CO)C(O)C2O)c(=O)[nH]1 (stereo unspecified) | 15.8 µM (active) | inactive | inactive | inactive | 5.03% (inactive) | 14.6 | 19.6 | inactive |  |  |
| O=C(O)CCCCC1SCC2NC(=O)NC21 (stereo unspecified) | inactive |  | inactive | inactive | 0.834% (inactive) | 11.8 | 16 | inactive | inactive |  |
| CC(=O)OC1C=C[C@]2(C)C(CC(OC(C)=O)[C@@]3(C)C4=CC(=O)OC(c5ccoc5)[C@]4(C)CCC23)C1(C)C (stereo partly specified) | inactive | 12.6 µM (active) | inactive | inactive | -0.882% (inactive) | -3.66 | 1.1 | inactive |  |  |
| COc1ccc(C2CC(=O)c3c(O)cc(O)cc3O2)cc1O (stereo unspecified) | 15.8 µM (active) | inactive | inactive | inactive | 3.83% (inactive) | 3.05 | 6.13 | inactive |  |  |
| Cc1ccc2c(c1)CC[C@H]1CC(=O)CC[C@@]21C | 15.8 µM (active) | inactive | inactive | inactive | 2.54% (inactive) | -2.47 | 1.9 | inactive |  |  |
| O=C(O)C1OC(O)C(O)C(O)C1O (stereo unspecified) | inactive |  |  |  | -3.53% (inactive) | -1.15 | -5.5 | inactive |  | inactive |
| CC(=O)OC1C[C@@]2(C)C(c3ccoc3)OC(=O)C3O[C@@]32[C@]2(C)C(OC(C)=O)CC3C(C)(C)C(OC(C)=O)CC(OC(C)=O)[C@@]3(C)C12 (stereo partly specified) | 5.01 µM (active) | inactive | inactive | inactive | -11.3% (inactive) | -1.68 | -11 | inactive |  |  |
| O=c1cc(-c2cccc(O)c2)oc2ccc(O)cc12 | 3.98 µM (active) | inactive | inactive | inactive | 13.1% (inactive) | 3.49 | 17.7 | inactive |  |  |
| O=c1cc(-c2ccccc2)oc2cccc(O)c12 |  | inactive | inactive | inactive | 19.1% (inactive) | 2.34 | 21.9 | inactive |  | inactive |
| CC(=O)OC1CC2C(C)(C)C(O)CC(O)[C@@]2(C)C2CC[C@@]3(C)C(=CC(=O)OC3c3ccoc3)[C@]12C (stereo partly specified) | 3.98 µM (active) | inactive | inactive | inactive | 0.404% (inactive) | -0.781 | 3.91 | inactive |  |  |
| COC(=O)CC1C(C)(C)C(OC(C)=O)[C@@]2(O)C=C3C4CC(=O)OC(c5ccoc5)[C@]4(C)CCC3[C@@]1(C)C2=O (stereo partly specified) | 7.94 µM (active) | inactive | inactive | inactive | 10.4% (inactive) | 10.1 | 21.8 | inactive |  |  |
